Assay [1] is described as follows: CEETOX_H295R_11DCORT: CeeTox H295R High-throughput Steroidogenesis Assay for 11-Deoxycortisol (11DCORT) (AID 2283432; active = hit-call score of the fitted dose curve at least 0.9, where 1 is the maximum; inactive = score below 0.9;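 for AC50: human adrenal H295R cells prestimulated with 10 µM forskolin for 48 h; 11-deoxycortisol secreted into the medium measured by LC-MS/MS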). As to conditions: actives raise or lower the signal. The procedure, abridged: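 H295R cells prestimulated 48 h with 10 uM forskolin, then exposed 48 h to chemical in 0.1% DMSO. 11-Deoxycortisol in medium quantified by HPLC-MS/MS after MTBE extraction; bidirectional fit versus DMSO. MTT viability read in same wells.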

A short description of assay [2]: CEETOX_H295R_OHPROG: CeeTox H295R High-throughput Steroidogenesis Assay for OH-Progesterone (OHPROG) (AID 2283435; active = hit-call score of the fitted dose curve at least 0.9, where 1 is the maximum; inactive = score below 0.9;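 for AC50: human adrenal H295R cells primed 48 h with 10 µM forskolin; 17alpha-hydroxyprogesterone secreted into medium measured by HPLC-MS/MS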). To be noted: actives raise or lower the signal. In a few lines:
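Human adrenocortical H295R cells, passage 10 or lower, were treated with chemical for 48 h after forskolin priming, and hormone output in the medium was quantified by LC-MS/MS.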

Assay [3] can be described thus: CEETOX_H295R_ANDR: CeeTox H295R High-throughput Steroidogenesis Assay for Androstenedione (ANDR) (AID 2283436; active = hit-call score of the fitted dose curve at least 0.9, where 1 is the maximum; inactive = score below 0.9). To be noted: actives raise or lower the signal. The procedure, abridged: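 Medium from 48 h chemical-treated H295R adrenal cells was extracted with MTBE and androstenedione measured by LC-MS/MS. Activity was fit in both directions relative to DMSO. Cytotoxic concentrations were re-tested after dilution until MTT viability reached ≥70%.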

The nature of assay [4]: CEETOX_H295R_CORTIC: CeeTox H295R High-throughput Steroidogenesis Assay for Corticosterone (CORTIC) (AID 2283437; active = hit-call score of the fitted dose curve at least 0.9, where 1 is the maximum; inactive = score below 0.9;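 for AC50: human H295R adrenal cells prestimulated with forskolin before chemical exposure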). As to conditions: actives raise or lower the signal. In a few lines:
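Medium corticosterone was quantified by tandem mass spectrometry following 48 hours of chemical exposure (0.1% DMSO) in human H295R cells previously stimulated 48 hours with 10 uM forskolin. Viability checked by MTT; chemicals diluted and retested when viability fell below 70%.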

Assay [5] addresses Peroxisome proliferator-activated receptor gamma (Homo sapiens) (UniProt P37231). The assay can be described thus: OT_PPARg_PPARgSRC1_0480: Odyssey Thera (OT) 8-hour Protein-Complementation Assay for Peroxisome Proliferator-activated Receptor Gamma / SRC-1 Co-activator (AID 2283387). In a few lines: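 HEK293T transiently transfected with PPARg and SRC-1 fused to Venus YFP fragments, compounds 8 h at 37C. Fixed, Draq5-stained cells imaged; nuclear/cytoplasmic 488 nm fluorescence ratio over at least 350 cells per image; gain fitted versus DMSO.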

Assay [6] shares this target. The assay can be described thus: OT_PPARg_PPARgSRC1_1440: Odyssey Thera (OT) 24-hour Protein-Complementation Assay for Peroxisome Proliferator-activated Receptor Gamma/ SRC-1 Co-activator (AID 2283388). The procedure, abridged:
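HEK293T transiently transfected with PPARg/SRC-1 split-Venus YFP fusions 48 h before dosing, then treated 24 h at 37C. Fixed cells imaged; nuclear/cytoplasmic 488 nm fluorescence ratio, gain of signal versus DMSO.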

Assay [7] has as its target Retinoic acid receptor RXR-alpha (Homo sapiens) (UniProt P19793). The assay can be described thus: OT_NURR1_NURR1RXRa_1440: Odyssey Thera (OT) 24-hour HEK293T Protein Complementation Assay for Nurr1/retinoid X receptor (RXR) (AID 2283386). In a few lines: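 Cell-based binding reporter: HEK293T cells, 24 h exposure, fluorescence-detected fragment complementation, DMSO as baseline.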

The target is the same in assay [8]. The assay can be described thus: OT_NURR1_NURR1RXRa_0480: Odyssey Thera (OT) 8-hour HEK293T Protein Complementation Assay for Nurr1/retinoid X receptor (RXR) (AID 2283385). The procedure, abridged: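 Gain in fluorescent complementation signal over DMSO, measured 8 hours after chemical dosing of human kidney HEK293T cells, indicated enhanced Nurr1–RXRα association.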

One may read the AC50 as the midpoint of the concentration-response curve, whichever way the signal moves.

Structures are written as SMILES. Records with an inconclusive call do not appear. Calls of active or inactive are those of the source. Rule for the calls, unless noted: active = hit-call score of the fitted dose curve at least 0.9, where 1 is the maximum; inconclusive = response in the unintended direction; inactive = score below 0.9.

Sequence of Retinoic acid receptor RXR-alpha (Homo sapiens) (P19793 whole entry, looked up, the tested form may be a part): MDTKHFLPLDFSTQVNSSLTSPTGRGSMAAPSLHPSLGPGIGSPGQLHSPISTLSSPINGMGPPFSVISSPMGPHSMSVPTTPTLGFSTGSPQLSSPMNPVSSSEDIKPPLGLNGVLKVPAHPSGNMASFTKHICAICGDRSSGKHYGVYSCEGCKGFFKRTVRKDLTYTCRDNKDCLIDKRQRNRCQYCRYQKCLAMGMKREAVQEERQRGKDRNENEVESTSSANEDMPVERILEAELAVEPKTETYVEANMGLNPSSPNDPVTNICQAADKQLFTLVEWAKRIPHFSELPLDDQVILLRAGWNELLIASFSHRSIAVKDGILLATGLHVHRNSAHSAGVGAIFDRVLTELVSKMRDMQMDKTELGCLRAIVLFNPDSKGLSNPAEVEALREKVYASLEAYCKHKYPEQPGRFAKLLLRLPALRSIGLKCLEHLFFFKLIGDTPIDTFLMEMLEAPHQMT
Sequence of Peroxisome proliferator-activated receptor gamma (Homo sapiens) (P37231 whole entry, looked up, the tested form may be a part): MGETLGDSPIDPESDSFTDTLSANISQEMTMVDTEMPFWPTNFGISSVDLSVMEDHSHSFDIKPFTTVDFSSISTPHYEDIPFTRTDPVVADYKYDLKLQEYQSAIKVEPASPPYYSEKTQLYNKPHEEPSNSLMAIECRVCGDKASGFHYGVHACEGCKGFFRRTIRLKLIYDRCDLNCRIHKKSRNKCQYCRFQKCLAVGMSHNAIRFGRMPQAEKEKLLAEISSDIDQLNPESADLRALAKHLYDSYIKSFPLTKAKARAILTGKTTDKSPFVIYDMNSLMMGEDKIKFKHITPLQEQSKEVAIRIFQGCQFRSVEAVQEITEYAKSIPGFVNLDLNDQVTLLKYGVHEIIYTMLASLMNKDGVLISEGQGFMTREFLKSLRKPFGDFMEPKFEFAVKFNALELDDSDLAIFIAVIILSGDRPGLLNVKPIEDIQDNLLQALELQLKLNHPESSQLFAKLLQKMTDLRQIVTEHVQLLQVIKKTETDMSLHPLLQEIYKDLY

As for `O=C(O)C[C@H](O)C[C@H](O)/C=C/c1c(C2CC2)nc2ccccc2c1-c1ccc(F)cc1`, the AC50 in assay [1] was 62.5 nM (active); in assay [2] it was 58.2 nM (active); in assay [3], 76.8 nM (active); in assay [4], 41.8 nM (active).

As for `CCCOCC(C)O` (centres undefined), the result in assay [5] and in assay [6] was inactive.

On to `O=C(Oc1ccccc1)c1ccc(O)cc1`, for which the molecule was called inactive in assay [7], in assay [5] and in assay [6].

For the molecule `O=C(O)c1ccc(C(=O)O)cc1`, the result in assay [7], in assay [5] and in assay [6] was inactive.

For the molecule `CC(C)C[C@H]1C(=O)N2CCC[C@H]2[C@]2(O)O[C@](NC(=O)[C@@H]3C=C4c5cccc6[nH]c(Br)c(c56)C[C@H]4N(C)C3)(C(C)C)C(=O)N12`, the outcome in assay [5] and in assay [6] was inactive.

For the molecule `CC1CC(OC(=O)c2ccccc2O)CC(C)(C)C1` (centres undefined), the AC50 in assay [8] was 92800 nM (active). The molecule was called inactive in assay [5] and in assay [6].

`CCCC/C=C\CCCCCCCCCC=O`: the molecule was classed as inactive in assay [8], in assay [5] and in assay [6].

For the molecule `CC1(C)C(=O)N(Br)C(=O)N1Cl`, the call in assay [5] and in assay [6] was inactive.

For the molecule `C=CC(C)(C)O`, the molecule was classed as inactive in assay [1], in assay [2], in assay [3] and in assay [4].

For `Cc1ccc2n[nH]nc2c1`, the result in assay [1], in assay [2] and in assay [4] was inactive.

Consider `COc1cc2ncnc(Nc3cccc(Cl)c3)c2cc1OC`, for which the molecule was classed as inactive in assay [1], in assay [2], in assay [3] and in assay [4].

In the case of `CSc1nc(NC2CC2)nc(NC(C)(C)C)n1`, the result in assay [8], in assay [5], in assay [6] and in assay [2] was inactive.

Consider `CCN(CC)c1ccc(C(=C2C=CC(=[N+](CC)CC)C=C2)c2ccc(S(=O)(=O)O)cc2S(=O)(=O)[O-])cc1`, for which the call in assay [5] and in assay [6] was inactive.

For the molecule `Cc1ccc(C(C)C)cc1O`, the molecule was classed as inactive in assay [7], in assay [5] and in assay [6].

With `CCN(CC)CCOC(=O)c1ccc(N)cc1`, the molecule was classed as inactive in assay [5] and in assay [6].

Source of the values: PubChem BioAssay (EPA / NIEHS).
